Data: PubChem BioAssay (Tox21)
Inconclusive results are not listed. Calls of active or inactive are those of the source. Unless noted, the call rests on the fitted dose curve; in most records, active means well fitted curve in the direction sought with a large enough effect in the repeat runs; inconclusive means weak or mixed curves; inactive means no such curve, though single readings can be large; an effect the other way counts as inactive or inconclusive.

Key:
[1] = qHTS assay for small molecules that induce genotoxicity in human embryonic kidney cells expressing luciferase-tagged ATAD5 (AID 651632); further: nearly all actives have a fitted effect of over 15% in size
Method in brief: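 DMSO vehicle served as the control. HEK293T reporter cells, 16 hr at 37C, then 30 min Amplite at room temperature; ATAD5 induction is measured as luciferase activity.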

[2] = qHTS assay for small molecule agonists of the p53 signaling pathway - cell viability (AID 651633; calls by dose curve; further: nearly all actives have a fitted effect of over 30% in size)
Method in brief: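 p53RE-bla cells were treated with compound for 16 hours at 37 C. Cytotoxicity was then measured as CellTiter-Glo luminescence after 30 min at room temperature.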

[3] = qHTS assay for small molecules that induce genotoxicity in human embryonic kidney cells expressing luciferase-tagged ATAD5 - cell viability (AID 651634; calls by dose curve; further: nearly all actives have a fitted effect of over 25% in size)
Method in brief: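 Here HEK293T cells with the ATAD5 luciferase reporter are incubated with test compounds for 15.5 hr, and cytotoxicity is then gauged by measuring protease activity in live cells using fluorescence.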

[4] = qHTS assay for small molecule disruptors of the mitochondrial membrane potential - cell viability (AID 720634; calls by dose curve;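 further: human HepG2 liver cancer cells; nearly all actives have a fitted effect of over 20% in size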)
Method in brief: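 Viability of HepG2 cells is scored from ATP content by luminescence; cells are exposed to compound for 1 hr at 37 C and 5% CO2, then dosed with m-MPI dye before the CellTiter-Glo reagent.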

[5] = qHTS assay for small molecule disruptors of the mitochondrial membrane potential (AID 720635)
Method in brief: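 HepG2 cells exposed to compound 1 hr at 37C, then Mito-MPS dye 30 min. Ratio read of aggregate (540/590 nm) versus monomer (490/535 nm) fluorescence.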

[6] = qHTS assay to test for compound auto fluorescence at 590 nm (red) in HepG2 cells (AID 720674)
Method in brief: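 HepG2 cells, 2,000 per well in MEM with 10% FBS, attached overnight at 37 C, then got 23 nL compound or DMSO. After 1 hr at 37 C, 5% CO2, red fluorescence was read at 540/590 nm against Rose Bengal sodium as reference.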

[7] = qHTS assay to test for compound auto fluorescence at 590 nm (red) in HEK293 cells (AID 720679)
Method in brief: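 HEK293 cells (2,000/well, medium with 10% dialyzed FBS) attached for 4-5 hr at 37C, received 23 nL compound and were incubated overnight at 37C, 5% CO2. Red fluorescence was then read at 540/590nm Ex/Em, referenced to Rose Bengal sodium.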

[8] = qHTS assay to test for compound auto fluorescence at 535 nm (green) in HEK293 cells (AID 720680)
[9] = qHTS assay to test for compound auto fluorescence at 460 nm (blue) in HEK293 cell free culture (AID 720681)
Method in brief: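 Compounds were added to cell-free DMEM with 10% FBS and fluorescence read directly. The blue channel used 405 nm excitation and 460 nm emission, with triamterene as the reference fluorophore.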

[10] = qHTS assay to test for compound auto fluorescence at 535 nm (green) in HEK293 cell free culture (AID 720682)
Method in brief: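 DMEM + 10% FBS, cell-free; cpd or DMSO pinned in; Ex485/Em535 read; output as fluorescein-equivalent signal.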

[11] = qHTS assay to test for compound auto fluorescence at 590 nm (red) in HEK293 cell free culture (AID 720683)
Method in brief: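 Cell-free wells of DMEM with 10% FBS received compound, and intrinsic fluorescence was read at excitation/emission 540/590 nm. Values expressed as equivalence to Rose Bengal sodium.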

[12] = qHTS assay to test for compound auto fluorescence at 590 nm (red) in HepG2 cell free culture (AID 720684)
Method in brief: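 Auto fluorescence equivalency versus Rose Bengal sodium, red channel Ex/Em 540/590 nm; compounds in cell-free MEM/10% FBS; DMSO vehicle control.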

[13] = qHTS assay to test for compound auto fluorescence at 460 nm (blue) in HepG2 cell free culture (AID 720685)
Method in brief: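 Cell-free plates of MEM plus 10% FBS received 23 nL compound or DMSO vehicle; blue-channel (405/460 nm) intensity scored against triamterene as reference fluorophore.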

[14] = qHTS assay to test for compound auto fluorescence at 535 nm (green) in HepG2 cell free culture (AID 720686)
[15] = qHTS assay to test for compound auto fluorescence at 460 nm (blue) in HepG2 cells (AID 720687)
Method in brief: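 HepG2 cells in MEM with 10% FBS, attached overnight at 37 C, were exposed to compound or DMSO for 1 hr at 37 C, 5% CO2. Blue fluorescence was read at 405/460 nm, with triamterene as reference fluorophore.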

[16] = biological target: Glucocorticoid receptor (Homo sapiens) (UniProt P04150); test: qHTS assay to identify small molecule agonists of the glucocorticoid receptor (GR) signaling pathway (AID 720691; active means well fitted activation curve with a large enough effect in the signal ratio in the repeat runs, not every such curve was filed as active; the % refers to the signal ratio); conditions: GR-bla HeLa, beta-lactamase reporter ratio, 18 h; activation: at 62.4 µM (top of the series)
Chain of Glucocorticoid receptor (Homo sapiens) (P04150 whole entry, looked up): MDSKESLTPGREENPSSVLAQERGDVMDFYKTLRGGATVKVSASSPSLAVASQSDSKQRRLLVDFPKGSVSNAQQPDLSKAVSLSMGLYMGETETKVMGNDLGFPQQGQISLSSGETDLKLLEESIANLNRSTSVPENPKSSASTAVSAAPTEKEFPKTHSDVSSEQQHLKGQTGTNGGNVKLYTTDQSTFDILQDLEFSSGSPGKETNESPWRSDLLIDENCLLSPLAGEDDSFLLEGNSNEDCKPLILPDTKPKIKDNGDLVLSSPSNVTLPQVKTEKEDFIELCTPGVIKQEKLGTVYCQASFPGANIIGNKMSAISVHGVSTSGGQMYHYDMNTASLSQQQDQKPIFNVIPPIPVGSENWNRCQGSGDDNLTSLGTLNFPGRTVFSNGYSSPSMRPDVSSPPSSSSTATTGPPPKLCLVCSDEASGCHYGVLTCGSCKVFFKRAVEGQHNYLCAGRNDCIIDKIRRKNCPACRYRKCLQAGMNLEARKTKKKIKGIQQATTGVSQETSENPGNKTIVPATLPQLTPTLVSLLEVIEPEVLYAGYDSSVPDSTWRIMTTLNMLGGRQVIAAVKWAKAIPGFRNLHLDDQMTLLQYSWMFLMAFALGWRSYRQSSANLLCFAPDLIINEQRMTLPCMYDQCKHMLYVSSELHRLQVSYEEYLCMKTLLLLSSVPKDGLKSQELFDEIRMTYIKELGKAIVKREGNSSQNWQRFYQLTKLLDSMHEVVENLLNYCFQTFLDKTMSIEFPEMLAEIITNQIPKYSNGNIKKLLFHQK
Method in brief: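 Compounds in DMSO, alongside positive controls, were added to GR-bla HeLa reporter cells and incubated 18 h at 37 C; GRE-driven beta-lactamase was detected by fluorescence after 2 h with FRET substrate at room temperature.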

[17] = qHTS assay to test for compound auto fluorescence at 535 nm (green) in HepG2 cells (AID 720675)
[18] = qHTS assay to test for compound auto fluorescence at 460 nm (blue) in HEK293 cells (AID 720678)
Method in brief: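 HEK293 cells (2,000 per well, medium with 10% dialyzed FBS) attached for 4-5 hr at 37C, then received compound and stood overnight at 37C, 5% CO2. Blue fluorescence was read at Ex/Em 405/460 nm and expressed relative to triamterene.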

[19] = biological target: Glucocorticoid receptor (Homo sapiens) (UniProt P04150); test: qHTS assay to identify small molecule antagonists of the glucocorticoid receptor (GR) signaling pathway (AID 720692; active means well fitted inhibition curve with a large enough effect in the signal ratio in the repeat runs, not every such curve was filed as active; the % refers to the signal ratio)
Method in brief: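 In a 1536-well cell format, compounds were added 4 h after seeding GR-bla HeLa cells, together with dexamethasone at 5 nM final; reporter activity was measured by FRET-substrate fluorescence following 18 h at 37 C.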

[20] = qHTS assay for small molecule agonists of the p53 signaling pathway (AID 651631; calls by dose curve; further: nearly all actives have a fitted effect of over 15% in size)
Method in brief: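 Testing took place in human colorectal HCT-116 cells with stable p53RE-driven beta-lactamase. After 16 h of compound exposure at 37 °C, a FRET substrate was added and fluorescence recorded 2 h later.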

Measured: Potency

CCCCCC1=CCCC1=O
inactive: [1] | [2] | [3] | [4] | [5] | [6] | [7] | [8] | [9] | [10] | [11] | [12] | [13] | [14] | [15] | [16]

Cc1ccc2oc(=O)ccc2c1
inactive: [1] | [2] | [4] | [5] | [6] | [17] | [18] | [7] | [8] | [9] | [10] | [11] | [12] | [13] | [14] | [15] | [16]

Cc1occc(=O)c1O
inactive: [1] | [2] | [4] | [5] | [6] | [17] | [18] | [7] | [8] | [9] | [10] | [11] | [12] | [13] | [14] | [15]

CC1=CCC2CC1C2(C)C (configuration not stated)
inactive: [1] | [2] | [3] | [6] | [18] | [7] | [8] | [9] | [10] | [11] | [12] | [13] | [14] | [15]

CCCCCOC(C)=O
inactive: [1] | [2] | [3] | [4] | [5] | [6] | [18] | [7] | [9] | [10] | [11] | [12] | [13] | [14] | [15] | [16]

COc1ccc(NC(C)=O)cc1N
inactive: [1] | [2] | [3] | [4] | [5] | [6] | [7] | [8] | [9] | [10] | [11] | [12] | [13] | [14] | [15] | [16] | [19]

O=C(O)CCCCCCCCCCC(=O)O
inactive: [1] | [2] | [3] | [4] | [5] | [6] | [17] | [18] | [7] | [8] | [9] | [10] | [11] | [12] | [13] | [14] | [15] | [16]

NNc1nncc2ccccc12
inactive: [20] | [2] | [4] | [6] | [17] | [7] | [9] | [10] | [11] | [12] | [13] | [14] | [15] | [16]

OC[C@H]1O[C@@](CO)(O[C@H]2O[C@H](CO)[C@@H](O)[C@H](O)[C@H]2O)[C@@H](O)[C@@H]1O
inactive: [1] | [6] | [17] | [7] | [8] | [9] | [10] | [11] | [12] | [13] | [14] | [15]

CCc1ccc(CCOc2ccc(CC3SC(=O)NC3=O)cc2)nc1 (configuration not stated)
inactive: [1] | [2] | [4] | [6] | [17] | [18] | [7] | [9] | [10] | [11] | [12] | [13] | [14] | [15] | [16]

OCC(CO)(CBr)CBr
inactive: [1] | [2] | [4] | [5] | [6] | [17] | [7] | [8] | [9] | [10] | [11] | [12] | [13] | [14] | [15] | [16] | [19]

CC1CCC(C(C)C)C(O)C1 (configuration not stated)
inactive: [1] | [2] | [4] | [5] | [6] | [17] | [7] | [8] | [9] | [10] | [11] | [12] | [13] | [14] | [15]

O=C(O)c1cc(C(=O)O)cc(S(=O)(=O)O)c1
inactive: [1] | [2] | [4] | [5] | [6] | [7] | [8] | [9] | [10] | [11] | [12] | [13] | [14] | [15] | [16]
